# Pf growth 96h = P. falciparum growth inhibition at 96 hours; Potency, µM (top dose mostly 28.7 µM), for the others: at the highest dose activity change, negative = inhibition, hits mostly inhibitors; P. falciparum luciferase reporter growth, 96 h; AID 504834; hit rate 6.9% among 320,000; note: potency is the fitted concentration of half-maximal effect; % is set by controls: 0 for no effect and ±100 for the full control effect
#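 Parasite growth measured via integrated firefly luciferase reporter in P. falciparum. Infected erythrocytes at 2% hematocrit, 0.05% parasitemia final were treated 96 hours at 37 C under 5% CO2, and luminescence was read.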
# Cycloheximide cs = affects cycloheximide protein synthesis inhibition readout, counter-screen | cell reporter, cycloheximide protein synthesis inhibition counterscreen | max response, % | hit rate 12% among 300,000; in the data active = max response mostly above about 13%, no sharp cut-off; inactive = mostly below about 14%; note: read at 38.3 µM for the half of the compounds with a filed dose; 0% is about no effect
# LmPK inhibitor = blocks Leishmania mexicana pyruvate kinase activity | purified LmPK, Kinase-Glo ATP luminescence, 1 h | Q27686 | Potency, µM (titrated, usually from 57.5 µM), for the others: at the top dose activity change, negative = inhibition, actives largely listed as inhibitors | hit rate 0.37% among 290,000; note: potency is the fitted concentration of half-maximal effect; % is set by controls: 0 for no effect and ±100 for the full control effect
# Target sequence (Q27686 whole entry, looked up): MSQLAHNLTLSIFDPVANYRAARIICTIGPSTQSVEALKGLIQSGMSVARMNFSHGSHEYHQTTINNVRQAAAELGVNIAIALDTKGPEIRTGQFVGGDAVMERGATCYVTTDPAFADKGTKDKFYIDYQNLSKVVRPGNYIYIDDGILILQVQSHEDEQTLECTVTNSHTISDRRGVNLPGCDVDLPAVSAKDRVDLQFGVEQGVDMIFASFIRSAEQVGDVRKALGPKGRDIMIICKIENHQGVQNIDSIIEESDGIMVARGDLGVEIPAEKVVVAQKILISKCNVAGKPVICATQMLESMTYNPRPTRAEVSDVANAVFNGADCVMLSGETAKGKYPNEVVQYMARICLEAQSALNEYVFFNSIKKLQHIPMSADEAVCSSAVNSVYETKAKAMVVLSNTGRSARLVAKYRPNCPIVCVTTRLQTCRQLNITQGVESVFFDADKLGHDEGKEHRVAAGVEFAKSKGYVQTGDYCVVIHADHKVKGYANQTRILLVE
#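 Pyruvate kinase activity monitored as ATP production (luciferase luminescence). Conditions: 0.1 nM enzyme, 0.5 mM PEP, 0.1 mM ADP, 1 h, RT; normalized against uninhibited and no-enzyme wells.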
# Shiga toxin inh = Shiga toxin inhibition. inhibition, % at 38.7 µM. hit rate 9.2% among 290,000. Vero cells, Shiga toxin protein synthesis inhibition reporter. AID 2315; in the data active = inhibition mostly above about 28%, no sharp cut-off; inactive = mostly below about 43%; note: 0% is about no effect
# Pf growth 48h = inhibits P. falciparum growth in the first generation, 48 h. hit rate 5.9% among 310,000. AID 504832. P. falciparum luciferase growth in erythrocytes, 48 h. Potency, µM (doses to about 28.7 µM), for inactives: at the highest dose activity change, negative = inhibition, hits mostly inhibitors; note: potency is the fitted concentration of half-maximal effect; % is set by controls: 0 for no effect and ±100 for the full control effect
#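 Here the parasites carry a stable luciferase gene and grow inside erythrocytes in Albumax-based RPMI medium with compound for one erythrocytic cycle. Activity is scored as loss of luminescent signal.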
# * marks the source's active call; other numbers are inactive results; i = inactive; ? = inconclusive; · = no result given; [ ] = another dose, or the depositor's remark. In the library only some 22% were active in any assay of this set; here they are far more common. Unless noted, calls come from the whole dose curve; as a rule, active = well fitted inhibition curve with a large enough effect; inconclusive = small, poorly fitted or top-dose-only effect, or another doubt; inactive = no such curve, though single readings can be large or run the other way.
SMILES,Pf growth 96h,Cycloheximide cs,LmPK inhibitor,Shiga toxin inh,Pf growth 48h
COc1ccc(/C=N/NC(=O)CSc2nnc(CCCc3ccc(OC)c(C)c3)o2)cc1,1.2%[5.75 µM],17.3,2.8%,22.9,?
CC(C)Cc1cc(C(=O)N2N=C(C(F)F)CC2(O)C(F)F)c2ccccc2n1 (centres undefined),6.57µM*,-2.4,3.4%,-5.1,13.1µM*
CCOC(=O)c1cc2sc(C)cc2n1CC(=O)Nc1ccc2c(c1)OCCO2,0.738µM*,11.9*,1.4%,26.5,-9.3%
Cc1ccc(-c2cn(-c3ccc(OC(F)F)cc3)c3[n+]2CCCCC3)cc1,?,7.1,3.7%,-5.8,1.31µM*
COc1ccccc1CN1CCC(CNS(=O)(=O)c2cc(-c3onc(C)c3C)ccc2OC)CC1,?,-4.8,0.3%,-7.1,11.7µM*
C=CCOc1nc(-c2ccncc2)nc2ccccc12,17.9%,3.2,4.1%,-14.3,7.38µM*
COc1cc(C2N3CC4(C)CN2CC(C)(C3)C4)ccc1O (centres undefined),19.6%,-1.8,-2.5%,12.7,3.9%
CC(C)(C)c1ccc(CCC2OCC(C[N+]3(C)CCOCC3)O2)cc1 (centres undefined),2.62µM*,-2.7,-1.0%,-2.7,?
CC(/C=N\NC(=O)CN1CCN(S(=O)(=O)c2ccc(C)cc2)CC1)=C\c1ccccc1,?,-3.3,3.0%,-3.0,-22.7%
CN(Cc1ccccc1)Cc1nc2c([nH]1)c(=O)[nH]c(=O)n2C,10.4µM*,-1.1,-3.8%,9.3,22.2%
CCCCOC(=O)c1ccc(NC(=O)C(CCS(C)(=O)=O)NC(C)=O)cc1 (centres undefined),5.22µM*,-3.2,-0.2%,-9.4,56.2%
COc1cccc(-c2noc(C3CCCN(C(=O)c4ccccc4OC)C3)n2)c1 (centres undefined),?,52.1*,-0.6%,47.8*,66.3%
COC(=O)c1nc(N)sc1-c1ccc(Cl)cc1,?,-0.5,7.3%,17.3,8.8%
CC(C)CC(NC(=O)OC(C)(C)C)c1cn([C@@H](CCC(=O)OC(C)(C)C)C(=O)N2CCN(C(=O)OC(C)(C)C)CC2)nn1 (some centres undefined),10.4µM*,-2.1,1.9%,14.4,?
CCOc1ccc(C2C(C(=O)c3ccco3)=C(O)C(=O)N2CCN2CCOCC2)cc1 (centres undefined),31.7%,25.6*,-10.6%,54.4*,17.5%
Cc1ccc(-n2c(C)nnc2SCC(=O)NC2CCCC2)cc1,34.9%,-1.7,1.6%,-4.4,-24.5%
O=c1cc(-c2ccc(C3CCCCC3)cc2)[nH][nH]1,13.0%,21.8*,3.9%,31.3,-28.8%
Cc1nc(-c2ccc(NC(=O)c3ccccc3Br)cc2)cs1,52.1%,54.6*,-8.3%,57.3*,85.7%
CC(=O)Nc1nnc(-c2ccc3c(c2)CCCC3)o1,?,46.4*,-6.5%,65.2*,·
Cc1cc2ccccn2c1C(=O)c1cccc([N+](=O)[O-])c1,15.6%,-1.8,-2.1%,13.5,-2.8%
CC(C)[C@H](/C=C/C[Si](C)(C)C)[C@H](C)C(O)/C=C/CCCOC(=O)C(C)(C)C (some centres undefined),·,-5.1,·,0.8,·
CCn1c(=O)n(CC)c2cc(N3CCCC3)c(NC(=O)c3cc(Cl)ccc3OC)cc21,8.28µM*,-2.2,4.3%,-3.8,?
CC(C)c1ccc(S(=O)(=O)/N=C2/C=CC(=O)c3ccccc32)cc1,58.0%,15.3,-14.9%,5.7,8.28µM*
Nc1ccc2nc3c(c(Cl)c2c1)CCCC3,12.1%,29.4*,0.4%,27.8,23.1%
COc1ccc(-c2ccc(C(C)=O)cc2)cc1C1C2C=CCC(C)C2C(=O)N1Cc1ccccc1 (centres undefined),·,6.3,·,-6.0,·
SMILES,Pf growth 96h,Cycloheximide cs,LmPK inhibitor,Shiga toxin inh,Pf growth 48h
C[C@H](NCc1ccccc1)c1ccccc1,·,-10.7,·,-9.7,·
CCOC(=O)c1c(C)[nH]c(C)c1C(=O)COC(=O)/C=C/c1cccc(C(F)(F)F)c1,?,-0.7,0.2%,-0.7,14.7µM*
O=C(N/N=C/c1cc([N+](=O)[O-])ccc1Cl)c1cc(-c2ccccc2)nc2ccccc12,?,1.4,-1.6%,-11.0,?
C#Cc1ccc(C(=O)NCc2ccc(N3CCCC3=O)cc2)cc1,9.5%,2.2,-0.4%,10.6,25.4%
CCC(CC)C(=O)c1c[nH]c(C(=O)NCc2ccccn2)c1,0.7%,10.1,1.9%,26.1,i
Cc1cc(NCCCn2ccnc2)n2ncc(-c3ccc(Cl)cc3)c2n1,-56.0%,39.8*,-2.3%,82.7*,-28.5%
Cn1c(=O)[nH]c(=O)c2c1nc(CN1CCOCC1)n2Cc1ccccc1,?,-1.5,2.0%,28.9,4.1%
